Source: PubChem BioAssay
CYP2C19 activ = cytochrome P450 2C19 (human) activation; recombinant CYP2C19, luciferin-H EGE luminescence; active compounds read high; 0 = fully inhibited enzyme, 1 = untreated enzyme; activation factor at 5 µM; P33261; 96,000 tested, under 10 active; AID 1025;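 active means activation factor of at least 2 at 5 µM in the primary screen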;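 further: 0 = wells with 2.5 mM tranylcypromine and 1 = vehicle-only wells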
Target sequence (P33261 whole entry, looked up): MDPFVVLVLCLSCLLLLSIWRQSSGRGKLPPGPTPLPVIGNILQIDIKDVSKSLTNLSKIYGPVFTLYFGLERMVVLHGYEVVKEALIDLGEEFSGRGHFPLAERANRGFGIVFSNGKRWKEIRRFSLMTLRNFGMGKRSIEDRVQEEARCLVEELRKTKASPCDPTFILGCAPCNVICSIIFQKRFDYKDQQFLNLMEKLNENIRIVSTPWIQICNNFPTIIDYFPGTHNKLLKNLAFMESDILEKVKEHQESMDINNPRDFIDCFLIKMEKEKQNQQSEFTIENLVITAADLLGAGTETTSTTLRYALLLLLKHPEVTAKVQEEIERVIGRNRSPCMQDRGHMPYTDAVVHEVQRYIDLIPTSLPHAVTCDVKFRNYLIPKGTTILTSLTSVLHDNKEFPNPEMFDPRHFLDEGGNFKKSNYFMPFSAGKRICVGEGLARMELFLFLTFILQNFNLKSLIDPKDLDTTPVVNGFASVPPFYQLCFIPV
CYP2C19 inhib = inhibitors of human CYP2C19; actives 21% (n = 96,000); inhibition, % at 5 µM; AID 778; CYP2C19 Supersomes, luciferin-H EGE luminescence, 30 min; P33261;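 active means CYP2C19 inhibition above a set limit at 5 µM in the primary screen, cut at about 50% in these data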;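 further: plate controls were negative control wells for no effect and 2.5 mM tranylcypromine positive control for full effect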
Pyk2 oligo antag = Pyk2 (human) oligomerization antagonism; actives 0.83% (n = 99,000); z-score (the deposit names both 25 µM and 10 µM); AID 1347419; Q14289; Q293 cells, Pyk2 FERM NanoBiT luminescence; active compounds read low;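 active means Z-score of -3 or lower, scaled per plate to the spread of control and sample wells; inactive means z-score above -3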;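 further: negative z-score means lost luminescence so less FERM oligomerization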
CYP2C9 act = increases human cytochrome P450 2C9 activity. recombinant CYP2C9, luciferin-H conversion, luminescence; active compounds read high; factor 1 = untreated enzyme, 0 = blocked. activation factor at 5 µM. actives 1.4% (n = 96,000);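 active means activation factor of 2 or more for CYP2C9 at a 5 µM dose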;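 further: 0 = sulfaphenazole-blocked wells and 1 = vehicle-only wells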
CYP2C9 inh = human CYP2C9 inhibition. CYP2C9 Supersomes, luciferin-H conversion, luminescence. inhibition, % at 5 µM. actives 20% (n = 96,000);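 active means blocking of liver enzyme CYP2C9 beyond about 50% at 5 µM, limit read from the data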
* marks the source's active call; other numbers are inactive results; · = no result given. Sampled rows, rich in hits. Any-hit rate of the full collection: about 28%.

SMILES | CYP2C19 activ | CYP2C19 inhib | Pyk2 oligo antag | CYP2C9 act | CYP2C9 inh
CC(C)Oc1ccc(C(CC(=O)NCc2ccco2)c2ccccc2)cc1 (stereo not drawn) | 0.4 | 61* | -2.5 | 0.3 | 68*
Cn1c(N2C(=O)CC(Cc3ccccc3)C2=O)nc2ccccc21 (stereo not drawn) | · | · | 0.36 | · | ·
Cc1cccc(C)c1OCC(O)CNS(=O)(=O)c1ccccc1C(=O)N1CCCCC1 (stereo not drawn) | · | · | -0.97 | · | ·
Cc1cc(C)c(NC(=O)c2ccc(S(=O)(=O)N3CCOCC3)cc2)c(C)c1 | 1.1 | -13 | · | 1 | -3
COc1ccc(-c2csc(NC(=O)CCn3cnc4ccccc4c3=O)n2)cc1OC | 0.1 | 85* | -2.3 | 0.3 | 66*
Cc1ccnc(Sc2ccc([N+](=O)[O-])cc2[N+](=O)[O-])n1 | 0.2 | 77* | -0.13 | 1 | 4
O=C(Nc1ccc(N2CCOCC2)c(Cl)c1)c1ccco1 | 0.9 | 14 | 0.32 | 0.8 | 22
COC(=O)C1C(=O)C2=C(CC1C)NC(C)=C(C(=O)OC(C)C)C2c1ccc(C)o1 (stereo not drawn) | 0.8 | 21 | -0.38 | 0.4 | 59*
COC(=O)NCc1cc2cc(Cl)ccc2[nH]1 | · | · | -0.36 | · | ·
O=C(CN(c1ccc(Cl)c(C(F)(F)F)c1)S(=O)(=O)c1ccccc1)N/N=C/c1cccc2c1OCCO2 | 0.5 | 46 | -1.9 | 0.4 | 60*
CCC(c1nnc(SCC(=O)Nc2nnc(-c3ccccc3)o2)n1Cc1ccccc1)N(C)C (stereo not drawn) | 1 | -3 | -0.11 | 1.1 | -5
Cc1csc(=Nc2ccc(S(=O)(=O)N3CCOCC3)cc2)n1Cc1ccco1 | 0.9 | 12 | 0.13 | 0.4 | 64*
O=C(CSCc1ccccc1)Nc1nccs1 | 0.5 | 50* | -0.3 | 0.6 | 44
CCN(CC)CCCN(Cc1cc2cc3c(cc2[nH]c1=O)OCCO3)C(=O)Nc1ccc(F)cc1 | 0.8 | 19 | -0.01 | 0.9 | 6
O=C(N/N=C/c1c[nH]c2ccccc12)c1ccn(Cc2ccc(Cl)cc2)n1 | 0.4 | 65* | -0.86 | 1 | 2
COC(=O)c1ccc(CSc2nnnn2-c2ccc(C)cc2C)o1 | 0.1 | 90* | -0.78 | 0.1 | 86*
CCOc1cc(C)c(C(C)C)cc1S(=O)(=O)N1CCOCC1 | 0.5 | 45 | -0.61 | 0.8 | 16
CCOC(=O)C1CCCN(Cc2c(Cl)cccc2Cl)C1 (stereo not drawn) | 0.6 | 41 | -0.7 | 0.8 | 24
COc1ccc(CC(=O)Nc2cccc(-c3nnc(-c4ccc(C)cc4)o3)c2)cc1OC | · | · | -2.5 | · | ·
CC(=O)N1CCN(S(=O)(=O)c2ccc(S(=O)(=O)NCC(C)C)cc2)CC1 | 1.1 | -14 | 1.3 | 1.1 | -9
O=C1c2ccccc2C(=O)N1CCc1nc(-c2ccncc2)no1 | 0 | 97* | 2.2 | 0.3 | 72*
COc1ccc(-n2cnnc2SCc2csc(-c3ccccc3)n2)cc1 | 0.3 | 75* | -0.87 | 0.7 | 27
O=C(Nc1nc(-c2ccccc2)cs1)c1cccc([N+](=O)[O-])c1 | 0.9 | 6 | -2.7 | 0.9 | 15
COc1ccccc1-n1c(CNc2ccc(F)cc2)nnc1SCC(=O)Nc1cc(C)on1 | · | · | -0.35 | · | ·
CCOC(=O)c1c(NC(=O)c2cc(C)oc2C)sc(C(=O)Nc2ccc(Cl)cc2)c1C | 0.9 | 8 | -0.74 | 0.9 | 14
SMILES | CYP2C19 activ | CYP2C19 inhib | Pyk2 oligo antag | CYP2C9 act | CYP2C9 inh
O=C(Nc1ccccc1)c1ccc(N2CCN(c3ccccn3)CC2)c(S(=O)(=O)N2CCOCC2)c1 | 0.1 | 92* | -0.68 | 0.1 | 91*
CC(C)OC(=O)CSc1nnc(SCc2cccc3ccccc23)s1 | 0.3 | 71* | -0.11 | 0.8 | 18
CCOC(=O)C(O)(CCC(O)(C(=O)OCC)C(=O)OCC)C(=O)OCC | 0.8 | 19 | 1.2 | 1 | -4
Cc1cc(=O)n(C)c(=O)n1CC(=O)N1CCCCCC1 | 1.1 | -15 | 0 | 1.1 | -8
CCCN=C(Nc1ccc(Cl)cc1)c1cccnc1 | 0.5 | 54* | 2.3 | 0.9 | 13
O=C(O)C1CC=CCC1C(=O)Nc1cccc(Cl)c1 (stereo not drawn) | 1 | 4 | 0.85 | 1.1 | -9
O=C(CC1C(=O)NC2CCCCC2N1C(=O)c1ccc(F)cc1)Nc1ccccc1 (stereo not drawn) | 0.7 | 35 | -0.35 | 0.4 | 56*
O=C(CC1CCCC1)NCCc1cn2ccccc2n1 | 0.3 | 68* | · | 0.8 | 21
